Screening data deposited in PubChem by National Center for Advancing Translational Sciences (NCATS).
NPC1 prom act = qHTS Assay for NPC1 Promoter Activators. 320,000 compounds, 2.4% hits. AID 485313, 2010. Huh7 NPC1 promoter luciferase reporter, 24 h. Potency, µM (doses to about 9.22 µM), for inactives: top-dose activation, actives largely listed as activators; also: % of control where 0% means no effect; nearly all actives have a fitted effect of over 60% in size
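Luminescence from an NPC1 promoter-driven luciferase reporter in stably transfected Huh7 cells was measured after 24 h compound treatment at 37 °C, followed by 10 min ambient incubation with luciferase detection reagent.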
ELG1 genotoxic = qHTS screen for small molecules that induce genotoxicity in human embryonic kidney (HEK293T) cells expressing luciferase-tagged ELG1; HEK293T ELG1-luciferase reporter, luminescence, 16 h; Potency, µM (top dose mostly 46 µM), without a hit: at the top dose activity change, positive = activation, actives largely listed as activators; 330,000 compounds, 1.3% hits; also: % of control where 0% means no effect; nearly all actives have a fitted effect of over 60% in size
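Screening used a luciferase reporter fused to human ELG1 in HEK293T cells. Luminescence was read on a CCD plate imager after 16 hr exposure and 30 min ONE-Glo incubation.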
FLuc modulator = qHTS profiling assay for firefly luciferase inhibitor/activator using purifed enzyme and Km concentrations of substrates (counterscreen for miR-21 project) | Potency, µM (top dose mostly 57.5 µM), inactives show at the highest dose activity change, negative = inhibition, hits mostly inhibitors | Luciferin 4-monooxygenase (Photinus pyralis), P08659 | 360,000 compounds, 6.9% hits | purified FLuc, Km substrates, luminescence inhibition;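 also: plate controls were vehicle for no effect and reference inhibitor for full effect; nearly all actives have a fitted effect of over 55% in size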
Target sequence (P08659 whole entry, looked up): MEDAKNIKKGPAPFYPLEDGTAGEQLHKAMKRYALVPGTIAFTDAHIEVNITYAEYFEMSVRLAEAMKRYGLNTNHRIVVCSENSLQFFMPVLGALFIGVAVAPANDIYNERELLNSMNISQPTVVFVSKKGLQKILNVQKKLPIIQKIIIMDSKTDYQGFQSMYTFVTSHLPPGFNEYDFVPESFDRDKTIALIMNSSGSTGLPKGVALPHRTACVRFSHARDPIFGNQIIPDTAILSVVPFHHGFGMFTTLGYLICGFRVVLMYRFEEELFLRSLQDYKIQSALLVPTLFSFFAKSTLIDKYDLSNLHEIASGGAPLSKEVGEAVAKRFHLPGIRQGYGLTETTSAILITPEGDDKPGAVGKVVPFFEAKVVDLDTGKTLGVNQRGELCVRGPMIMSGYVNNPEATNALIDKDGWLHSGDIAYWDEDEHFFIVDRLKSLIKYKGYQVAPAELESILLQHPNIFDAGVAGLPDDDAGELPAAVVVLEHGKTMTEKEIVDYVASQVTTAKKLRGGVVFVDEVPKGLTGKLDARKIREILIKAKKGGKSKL
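Purified P. pyralis luciferase (10nM final) with 10uM D-luciferin and 10uM ATP (Km levels) in 50mM Tris acetate pH 7.5, 10mM Mg acetate, 0.01% Tween-20, 0.05% BSA; qHTS 6-point titration, ~60 µM downward; luminescence read.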
SMN2 splice up = qHTS Assay for Enhancers of SMN2 Splice Variant Expression; HEK293 SMN2-luciferase splicing reporter, luminescence, 30-36 h; Potency, µM (highest dose often 46.1 µM), without a hit: at the top dose activity change, positive = activation, actives largely listed as activators; 210,000 compounds, 2.8% hits; AID 1458, 2008; also: % of control where 0% means no effect; nearly all actives have a fitted effect of over 55% in size
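HEK293 cells carry an SMN2 […]–luciferase reporter in which exon 7 inclusion puts luciferase in frame. Cells were plated 10-12 h before compound addition, then incubated 30-36 h at 37C. ONE-Glo luminescence was read; sodium butyrate at 4.5 mM final served as control.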
Rab9 promoter act = qHTS Assay for Rab9 Promoter Activators; Huh7 Rab9 promoter-luciferase reporter, luminescence, 24 h; Potency, µM (doses to about 9.22 µM), without a hit: top-dose activation, negative = inhibition, most hits filed as activators; 320,000 compounds, 2.8% hits; AID 485297, 2010; also: % of control where 0% means no effect; nearly all actives have a fitted effect of over 60% in size
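Luciferase signal after 10 min detection reagent at ambient indicates Rab9 promoter upregulation; stably transfected Huh7 cells were treated 24 h with compound in DMSO at 37 °C, 5% CO2.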
* hit, by the source's call; ? = inconclusive; · = not tested or not shown; ! = repeats disagree; [ ] = another dose, or the depositor's remark. Most compounds without a hit are left out; they make up all but 7.5% or so of the library. Calls follow the shape of the dose curve; as a rule, active = well fitted curve in the direction sought with a large enough effect; inconclusive = small, poorly fitted or top-dose-only effect, or another doubt; inactive = no such curve, though single readings can be large; an effect the other way counts as inactive or inconclusive. Potency is read from the fitted curve at half-maximal effect.

SMILES	NPC1 prom act	ELG1 genotoxic	FLuc modulator	SMN2 splice up	Rab9 promoter act
Cc1ccc(CN2C(=O)c3ccccc3Sc3ccc(C(=O)NC4CCCCC4)cc32)cc1	·	·	-6.5%	·	·
O=C(c1ccc2nc(Cc3cccc(Cl)c3)oc2c1)N1CCC(O)CC1	1.5%	3.0%	-3.1%	·	-0.4%
OCCOCCN1CCN(C(=S)Nc2ccccc2)CC1	-3.0%	-0.3%	-9.7%	-4.4%	-7.3%
COc1cc2c(cc1OC)CN(c1ccc(C(F)(F)F)cn1)CC2	26.7%	?	16.9µM*	·	17.2%
Cc1cccc(NS(=O)(=O)c2ccc3c(c2)CCN3C(=O)C2CC2)c1C	·	·	?	-23.5%	·
O=C(COc1ccc(NC(=O)c2cccs2)cc1)c1ccc(F)cc1	11.0%	22.1%	1.9µM*	·	17.6%
Cc1cc(C)c2nc(-c3ccncc3)cc(C(=O)N3CCN(Cc4ccccc4Cl)CC3)c2c1	-1.2%	-14.2%	15.1µM*	·	1.4%
CCOc1ccccc1C(=O)N1CCc2cc(OC)c(OC)cc2C1COc1ccc2c(C)cc(=O)oc2c1 (stereo unspecified)	·	·	-5.4%	-3.7%	·
CC(C)CNC(=O)COC(=O)c1c2c(nc3ccccc13)/C(=C/c1cccs1)CC2	-29.5%	-11.0%	5.36µM*	·	-7.1%
Cc1ccc(-c2onc3ccc(C=O)cc23)cc1	?	5.17µM*	?	?	?
Cc1cc(C(=O)CSc2nnnn2C)c(C)n1C1CC1	?	?	?	10µM*	2.82µM*
Cc1ccccc1CCNC(=O)c1ccc2c(c1)nc1n2CCCCC1	·	·	0.536µM*	·	·
CC(=O)c1cc2c(cc1NC(=O)c1ccc(C)cc1)OCCO2	0.2%	13.8%	5.36µM*	·	1.8%
CSc1nc2ccc(NC(=O)c3cc4ccccc4o3)cc2s1	1.58µM*	?	1.07µM*	·	2.51µM*
N#C/C(=C\c1ccc(F)cc1)C(=O)Nc1ccccn1	-1.2%	0.8%	12µM*	·	0.4%
COc1cc(OC)cc(C(=O)O/N=C(\N)c2cccc(C)c2)c1	?	-0.5%	23.9µM*	·	?
COC(=O)c1ccc(N=NN2CCCCCC2)cc1	2.24µM*	?	6.75µM*	12.6µM*	3.16µM*
Cc1cccc(N2CCN(C(=O)c3cnn(-c4ccccc4Cl)c3C3CCN(C(=O)OC(C)(C)C)CC3)CC2C)c1 (stereo unspecified)	·	·	3.9%	·	·
CCOC(=O)c1[nH]c2ccccc2c1NC(=O)c1ccccc1OCC	·	·	-2.4%	-39.5%	·
NC(=O)c1ccc(NC(=O)COC(=O)c2c3c(nc4ccccc24)/C(=C\c2cccs2)CCC3)cc1	-32.2%	-15.6%	?	-53.8%	-35.8%
CC1=NN(c2nc(-c3ccc(C)cc3)cs2)C(=O)C1N=Nc1cccc(C)c1 (stereo unspecified)	27.9%	1.2%	?	1.3%[1.84 µM]	?
CCN(CC)C(=O)COC(=O)c1cc(-c2ccc(OC)cc2)nc2ccccc12	10.4%	-8.6%	7.57µM*	-22.8%	3.7%
Clc1c(-c2nnc3n2CCC3)sc2ccccc12	-0.5%	23.1%	21.3µM*	8.0%	2.4%
COc1ccc(-n2c(C)cc(/C=C3\SC(=O)NC3=O)c2C)cc1	?	?	12µM*	·	?
Nc1nc(Nc2ccc(Cl)cc2Cl)nc(C(F)(F)F)n1	?	18.4µM*	?	?	?
SMILES	NPC1 prom act	ELG1 genotoxic	FLuc modulator	SMN2 splice up	Rab9 promoter act
CC(=O)c1ccc(NC(=S)NNC(=O)c2ccncc2)cc1	-2.9%	8.8%	19µM*	24.9%	12.5%
COc1ccc(NC(=O)c2cccc(C(=O)Nc3ccc(OC)cc3)n2)cc1	2.2%	16.0%	5.36µM*	-5.7%	-2.2%
Cc1ccccc1CN1C2=NCCN2C(=O)C2=C1CCN(Cc1ccccc1)C2	·	·	·	-34.6%[9.22 µM]	·
CC(C)(C)C(=O)Nc1nnc(SCC(=O)NC2CCCCC2)s1	-0.1%	-0.8%	-0.9%	·	-1.4%
COc1ccc(-c2cc(C(=O)N3CCN(c4cccc(C)c4C)CC3)c3ccccc3n2)cc1OC	-0.6%	-34.9%	?	·	-3.4%
O=C(O)C1CC(=O)N(c2ccc(OCc3ccc(Cl)cc3Cl)cc2)C1 (stereo unspecified)	-2.0%	2.3%	16.9µM*	9.7%	-5.2%
N/C(=N\OC(=O)c1ccc(Cl)cc1Cl)c1ccccn1	0.316µM*	0.259µM*	0.0953µM*	·	0.112µM*
CC(=O)c1cccc(OCC(O)CNCC2COc3ccccc3O2)c1 (stereo unspecified)	4.1%	-2.0%	-1.1%	·	2.6%
CCCC(=O)NCC1(N(C)C)CCCCC1	·	·	-0.3%	·	·
N/C(=N\OC(=O)Cc1ccccc1[N+](=O)[O-])c1ccccn1	7.0%	?	?	-16.5%	-10.2%[1.84 µM]
COc1cc(C(=O)Nc2ccc(NC(=O)c3ccccc3Cl)nc2)cc(OC)c1OC	-0.8%	-16.4%	5.4%	·	-1.9%
CCC1CCC(NC(=O)Nc2cccc(OC)c2)CC1 (stereo unspecified)	3.98µM*	?	4.78µM*	·	1.26µM*
Clc1cccc(-c2ccc(C=Nc3ccc(N4CCOCC4)cc3)o2)c1Cl	1.0%	0.8%	3.38µM*	·	-0.2%
COc1ccccc1/C=C/C=N/NC(=O)c1cc(-c2ccco2)[nH]n1	-2.7%	-4.9%	16.9µM*	·	-0.3%
CC(=O)Nc1ccc(-c2csc(NC(=O)Cc3cccc(F)c3)n2)cc1	-3.8%	-15.3%	-1.6%	·	-2.4%
Nc1ccc(-c2cn3cccnc3n2)cc1	23.6%	12.8%	?	30.9%	?
COc1ccc(C(=O)COC(=O)CCn2nnc(-c3cccs3)n2)cc1	0.5%	0.5%	-2.2%	-5.6%	-4.0%
CN(C)c1ccc(/C=C/C(=O)c2ccccc2)cc1[N+](=O)[O-]	3.55µM*	-0.1%	1.2µM*	-108.2%	2.51µM*
CC1=NN(c2ccc([N+](=O)[O-])cc2)C(=O)/C1=C\N(C)C	-0.9%	?	10.7µM*	4.6%	1.8%
Cc1ccc(N=c2sc(C)c(C)n2C)cc1	?	?	21.3µM*	?	?
Oc1ccc(Nc2nc(-c3ccc(Cl)cc3)nc3ccccc23)cc1	·	·	?	22.5%	·
O=C(COC(=O)c1ccco1)c1ccc(Cl)cc1	-1.0%	18.3%	1.69µM*	·	-5.5%
CCNC(=S)N/N=C/c1ccc(C(=O)O)cc1	1.1%	-9.8%	1.2%	-16.9%	-1.3%
O=C(Cn1nc(-c2ccccc2)c2cnc3ccc(F)cc3c21)NC1CCCC1	·	·	0.6%	·	·
CC(C)COC(=O)c1ccc2c(c1O)C(=O)c1ccccc1C2=O	2µM*	1.3µM*	1.35µM*	?	3.16µM*
CCCC(=O)Nc1nnc(-c2ccc3c(c2)OCCO3)o1	16.0%	-4.8%	15.1µM*	?	1.5%
COc1ccc(N(CC(=O)Nc2ccccc2F)S(=O)(=O)c2ccc(OC)c(OC)c2)cc1	-3.2%	-6.7%	1.1%	·	4.1%
COc1ccccc1Nc1ccc(C(=O)NC2CCCCC2)cn1	1.6%	?	13.5µM*	-10.7%	0.7%
